For nine molecules, Potency results are on record in PubChem BioAssay (Tox21).

Structures are written as SMILES. Records with an inconclusive call do not appear. Calls of active or inactive are those of the source. Unless noted, calls follow the shape of the full dose curve.

Test [1] in a line: Nuclear factor erythroid 2-related factor 2/antioxidant responsive element (Nrf2/ARE) small molecule agonists: luciferase reporter gene qHTS assay in human keratinocytes (AID 1919969). Also: nearly all actives have a fitted effect of over 35% in size. Also: potency is read from the fitted curve at half-maximal effect.
For test [2], the target named is Gonadotropin-releasing hormone receptor (Homo sapiens) (UniProt P30968). As to the kind of experiment: Human gonadotropin-releasing hormone receptor (GnRHR) small molecule agonists, calcium flux assay in GnRHR-HEK293 cells (AID 1920063). Also: nearly all actives have a fitted effect of over 35% in size. An outline of the steps: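 Fluorescence kinetics (480 nm excitation, 540 nm emission; 3 min, 1 s steps) report calcium mobilisation in human GnRHR-HEK293 cells in agonist mode. Dye incubation: 1 h, 37 C.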
Gonadotropin-releasing hormone receptor (Homo sapiens), sequence (P30968 whole entry, looked up): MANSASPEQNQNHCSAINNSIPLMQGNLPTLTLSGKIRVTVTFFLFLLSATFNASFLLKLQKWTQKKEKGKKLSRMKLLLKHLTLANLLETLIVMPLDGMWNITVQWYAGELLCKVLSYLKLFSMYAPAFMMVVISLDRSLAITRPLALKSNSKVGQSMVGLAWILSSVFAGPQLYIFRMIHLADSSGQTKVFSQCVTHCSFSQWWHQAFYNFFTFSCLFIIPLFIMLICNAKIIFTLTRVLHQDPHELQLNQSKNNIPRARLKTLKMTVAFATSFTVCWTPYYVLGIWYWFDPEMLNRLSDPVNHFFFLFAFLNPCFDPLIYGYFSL

In test [3] the target is KiSS-1 receptor (Homo sapiens) (UniProt Q969F8). Kind of test: Human kisspeptin (KISS1R) small molecule agonists, calcium flux assay in KISS1R-HEK293 cells (AID 1920064; active = well fitted activation curve with a large enough effect in the repeat runs). An outline of the steps: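 Measures KISS1R agonism through calcium-sensitive dye fluorescence in stably transfected HEK293 cells, read for 3 min after pin-tool compound delivery; 15-point titrations in triplicate.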
KiSS-1 receptor (Homo sapiens), sequence (Q969F8 whole entry, looked up): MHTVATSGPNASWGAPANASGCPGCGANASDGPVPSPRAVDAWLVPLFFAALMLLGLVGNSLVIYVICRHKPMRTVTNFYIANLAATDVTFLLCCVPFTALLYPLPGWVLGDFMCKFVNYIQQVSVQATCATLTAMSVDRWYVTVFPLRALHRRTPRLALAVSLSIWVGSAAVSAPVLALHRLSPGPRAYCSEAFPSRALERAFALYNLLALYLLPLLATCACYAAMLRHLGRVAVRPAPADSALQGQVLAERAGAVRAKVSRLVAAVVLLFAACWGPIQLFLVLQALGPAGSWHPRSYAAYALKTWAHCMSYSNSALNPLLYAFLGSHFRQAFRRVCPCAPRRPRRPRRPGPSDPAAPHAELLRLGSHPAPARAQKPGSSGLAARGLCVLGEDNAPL

Test [4] is described as follows: G protein-coupled receptor (GPCR) small molecule agonists, calcium flux assay: HEK293 wild type cell line counter screen (AID 1920065). In short, it runs like this: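 Readout: fluorescence at 480 nm excitation/540 nm emission, sampled at 1 s intervals for 3 min. Cells had been cultured 18 h, then dye-loaded 1 h at 37 C before compound or ATP addition.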
The nature of test [5]: p53 small molecule agonists, cell-based qHTS assay with human liver microsomes: qHTS cell viability counter screen (AID 1963579). Also: nearly all actives have a fitted effect of over 45% in size. In short, it runs like this: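 p53RE-bla cells (4,000/well) were pre-incubated 5 h at 37 C, then given compounds in DMSO plus human liver microsomes (0.5 mg/mL final) and NADPH (0.5 mg/mL final) for 16 h at 37 C. Viability was read by CellTiter-Glo luminescence.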

A short description of test [6]: p53 small molecule agonists, cell-based qHTS assay with rat liver microsomes: qHTS cell viability counter screen (AID 1963580). Also: nearly all actives have a fitted effect of over 45% in size. In short, it runs like this:
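Intracellular ATP, by CellTiter-Glo luminescence, defines viability. HCT-116 p53RE-bla cells, 4,000 per well, were compound-treated in the presence of rat liver microsomes and NADPH for 16 h at 37 C.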

The nature of test [7]: p53 small molecule agonists, cell-based qHTS assay: qHTS cell viability counter screen (AID 1963581). Also: nearly all actives have a fitted effect of over 45% in size. Also: potency is read from the fitted curve at half-maximal effect. An outline of the steps:
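In the same plates used for the p53 bla reporter, HCT-116 cells given compounds for 16 h at 37 C received CellTiter-Glo; luminescence was recorded 30 min later at room temperature.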

Test [8] addresses 5-hydroxytryptamine receptor 2A (Homo sapiens) (UniProt P28223). Kind of test: 5-hydroxytryptamine receptor 2A (HTR2A) small molecule antagonists, cell-based qHTS assay (AID 1963586). Also: nearly all actives have a fitted effect of over 45% in size. An outline of the steps:
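Antagonist-mode intracellular calcium assay: DOI (4 nM) added after 5 min compound pre-incubation at room temperature to dye-loaded HTR2A-CHO cells. Fluorescence followed for 3 min, sampled every second.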

Test [9] has the same target. Kind of test: 5-hydroxytryptamine receptor 2A (HTR2A) small molecule agonists, cell-based qHTS assay (AID 1963587). Also: nearly all actives have a fitted effect of over 30% in size. An outline of the steps: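 Kinetic calcium-flux fluorescence (2 min, 1 sec intervals) after compound addition in agonist mode. HTR2A-CHO cells were cultured 18 h, then dye-loaded 1 h at 37 C.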
Test [10] deals with Muscarinic acetylcholine receptor M1 (Homo sapiens) (UniProt P11229). As to the kind of experiment: Cholinergic receptor muscarinic 1 (CHRM1) small molecule antagonists, cell-based qHTS assay (AID 1963588). Also: nearly all actives have a fitted effect of over 40% in size. An outline of the steps:
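CHRM1-CHO calcium-flux assay, antagonist mode. Cells were seeded 18 h, dye-loaded 1 h at 37 C and given compound for 5 min at RT, then acetylcholine was added at 50nM. FDSS fluorescence was read 3 min; 15 concentrations, three runs.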

Test [11] has the same target. As to the kind of experiment: Cholinergic receptor muscarinic 1 (CHRM1) small molecule agonists, cell-based qHTS assay (AID 1963589). Also: nearly all actives have a fitted effect of over 35% in size. An outline of the steps:
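Each compound was tested at 15 concentrations across three independent runs on dye-loaded CHO cells stably expressing human CHRM1, reading intracellular calcium fluorescence kinetically at 1 sec intervals.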

In test [12] the target is Beta-2 adrenergic receptor (Homo sapiens) (UniProt P07550). Kind of test: Adrenergic beta2 receptor (ADRB2) small molecule antagonists, cell-based qHTS assay (AID 1963592). Also: series mostly up to about 92 µM; nearly all actives have a fitted effect of over 50% in size. An outline of the steps:
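Cells (CHO, stable ADRB2 overexpression) incubated 18-20hr at 37C; compounds added from DMSO; agonist mix (1nM isoproterenol, 100uM IBMX, 25uM Ro-20-1724) added; 0.5hr RT; d2-cAMP and anti-cAMP-cryptate added; 1hr RT; 665/615 nm read.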

The target in test [13] is D(2) dopamine receptor (Homo sapiens) (UniProt P14416). Kind of test: Dopamine D2 receptor (DRD2) small molecule agonists, cell-based qHTS assay (AID 1963594). Also: nearly all actives have a fitted effect of over 35% in size. In short, it runs like this: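 cAMP accumulation in DRD2-HEK293 cells measured by HTRF after 1 h detection; compounds added 10 min before NKH477 (200nM […]) forskolin-analogue stimulation, 30 min at room temperature, with Ro20-1724 present at 0.1 mM final.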
D(2) dopamine receptor (Homo sapiens), sequence (P14416 whole entry, looked up): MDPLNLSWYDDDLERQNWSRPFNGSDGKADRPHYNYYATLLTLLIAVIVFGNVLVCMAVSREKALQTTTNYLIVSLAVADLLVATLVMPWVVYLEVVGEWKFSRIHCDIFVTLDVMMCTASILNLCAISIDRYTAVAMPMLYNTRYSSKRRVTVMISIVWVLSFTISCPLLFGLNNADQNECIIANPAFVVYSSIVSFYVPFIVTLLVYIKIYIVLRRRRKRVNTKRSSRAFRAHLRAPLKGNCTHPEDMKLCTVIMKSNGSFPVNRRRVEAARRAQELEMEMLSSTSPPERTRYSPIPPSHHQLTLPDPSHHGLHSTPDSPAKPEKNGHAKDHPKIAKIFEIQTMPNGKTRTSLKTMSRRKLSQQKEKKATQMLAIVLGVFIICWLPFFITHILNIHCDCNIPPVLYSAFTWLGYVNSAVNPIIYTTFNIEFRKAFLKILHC

For test [14] the target is unchanged. Kind of test: Dopamine D2 receptor (DRD2) small molecule antagonists, cell-based qHTS assay (AID 1963595; active = well fitted inhibition curve with a large enough effect in the signal ratio in the repeat runs, with a control signal flat; the % refers to the signal ratio). An outline of the steps:
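HEK293 cells stably expressing DRD2, preincubated with 0.1 mM Ro20-1724 and compounds 10 min, were stimulated with 200 nM NKH477 plus 12 nM quinpirole for 30 min at room temperature; cAMP measured by HTRF (665/620 nm).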

Test [15] in a line: cAMP Responsive Elements (CRE) small molecule agonists, cell-based qHTS assay (AID 1963590). Also: potency is read from the fitted curve at half-maximal effect. An outline of the steps: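 Cell line: CRE-bla HEK 293T; medium DMEM/10% dialyzed FBS/0.1 mM NEAA/1 mM pyruvate/25 mM HEPES; 3 h compound exposure; beta-lactamase FRET readout after 2 h substrate loading at RT.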
Test [16] is described as follows: cAMP Responsive Elements (CRE) small molecule antagonists, cell-based qHTS assay (AID 1963591; active = well fitted inhibition curve with a large enough effect in the signal ratio in the repeat runs, not every such curve was filed as active; the % refers to the signal ratio). An outline of the steps: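 Inhibition of NKH477-driven (0.25 uM final) CRE-beta-lactamase signal in HEK293T cells, 3 h compound exposure at 37 °C, detected by FRET substrate fluorescence.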
The nature of test [17]: p53 small molecule agonists, cell-based qHTS assay with rat liver microsomes (AID 1963578). An outline of the steps:
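p53RE-bla cells were exposed to compounds together with rat liver microsomes (0.5 mg/mL final) and NADPH (0.5 mg/mL final) for 16 h at 37 C, then read by LiveBLAzer beta-lactamase fluorescence after 2 h at room temperature.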

In test [18] the target is Beta-2 adrenergic receptor (Homo sapiens) (UniProt P07550). Kind of test: Adrenergic beta2 receptor (ADRB2) small molecule agonists, cell-based qHTS assay (AID 1963593).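 Also: CHO cells stably overexpressing human ADRB2.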 An outline of the steps: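 CHO cells stably over-expressing ADRB2 were plated overnight at 37C, then dosed with compounds plus a stimulation mix containing 100uM IBMX and 25uM Ro-20-1724 for 0.5hr at room temperature. cAMP was measured by HTRF competition, 1hr.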
Beta-2 adrenergic receptor (Homo sapiens), sequence (P07550 whole entry, looked up): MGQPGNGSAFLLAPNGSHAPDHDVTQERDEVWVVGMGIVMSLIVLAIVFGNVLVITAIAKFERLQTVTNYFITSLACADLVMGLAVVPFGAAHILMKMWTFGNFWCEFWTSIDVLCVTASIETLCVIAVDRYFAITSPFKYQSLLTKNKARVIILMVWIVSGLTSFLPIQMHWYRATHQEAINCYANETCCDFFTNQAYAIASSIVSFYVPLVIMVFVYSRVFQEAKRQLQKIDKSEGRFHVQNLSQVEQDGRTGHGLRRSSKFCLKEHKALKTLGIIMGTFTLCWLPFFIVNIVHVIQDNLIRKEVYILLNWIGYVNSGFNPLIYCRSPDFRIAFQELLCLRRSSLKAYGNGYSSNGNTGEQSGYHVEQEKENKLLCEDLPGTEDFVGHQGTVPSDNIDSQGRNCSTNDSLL

Test [19] in a line: p53 small molecule agonists, cell-based qHTS assay (AID 1963582; active = well fitted activation curve with a large enough effect in the signal ratio in the repeat runs, not every such curve was filed as active; the % refers to the signal ratio). An outline of the steps: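 Compounds are pin-transferred in DMSO onto p53RE-bla cells and incubated 16 h at 37 C. The B/G FRET beta-lactamase substrate is then applied for 2 h at RT and fluorescence recorded.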

Muscarinic acetylcholine receptor M1 (Homo sapiens), sequence (P11229 whole entry, looked up): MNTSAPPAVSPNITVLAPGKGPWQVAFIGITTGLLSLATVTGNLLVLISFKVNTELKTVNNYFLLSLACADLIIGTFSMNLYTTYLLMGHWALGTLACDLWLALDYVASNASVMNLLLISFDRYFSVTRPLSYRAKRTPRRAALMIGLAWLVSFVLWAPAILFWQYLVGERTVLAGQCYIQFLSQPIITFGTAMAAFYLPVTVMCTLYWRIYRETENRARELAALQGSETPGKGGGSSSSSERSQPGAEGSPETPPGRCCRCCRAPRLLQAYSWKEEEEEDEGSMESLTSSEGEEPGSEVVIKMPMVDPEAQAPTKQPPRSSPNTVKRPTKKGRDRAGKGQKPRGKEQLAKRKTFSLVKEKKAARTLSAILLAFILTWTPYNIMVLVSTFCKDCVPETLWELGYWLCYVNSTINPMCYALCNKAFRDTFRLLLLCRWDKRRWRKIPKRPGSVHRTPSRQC
5-hydroxytryptamine receptor 2A (Homo sapiens), sequence (P28223 whole entry, looked up): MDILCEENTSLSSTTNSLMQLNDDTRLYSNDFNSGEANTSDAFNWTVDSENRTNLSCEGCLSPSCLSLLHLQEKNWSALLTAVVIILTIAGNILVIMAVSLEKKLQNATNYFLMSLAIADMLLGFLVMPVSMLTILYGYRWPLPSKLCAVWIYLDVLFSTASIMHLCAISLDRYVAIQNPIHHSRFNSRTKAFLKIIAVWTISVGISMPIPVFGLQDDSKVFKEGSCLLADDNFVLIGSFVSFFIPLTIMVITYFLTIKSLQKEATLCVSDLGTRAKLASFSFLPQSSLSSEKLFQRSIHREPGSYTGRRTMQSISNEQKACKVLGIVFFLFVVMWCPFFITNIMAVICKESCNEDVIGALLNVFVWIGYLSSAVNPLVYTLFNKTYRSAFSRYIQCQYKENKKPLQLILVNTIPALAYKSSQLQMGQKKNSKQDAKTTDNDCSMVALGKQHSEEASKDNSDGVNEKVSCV

For the molecule `C=C(C)c1cccc(C(=C)C)c1`, the Potency result in test [1], in test [2], in [3], in test [4], in test [5] and in test [6] was “inactive” in each case. Moreover, the Potency result in test [7], in [8], in [9], in test [10], in [11] and in test [12] was “inactive” each time. Moreover, the Potency result in test [13] and in [14] was “inactive” in each case.

Take `CCCCN1C(=O)c2ccccc2C1=O`: the Potency entry in test [1], in [2], in test [3], in test [4], in test [5] and in [6] was “inactive” in each case. Besides, the Potency entry in test [7], in test [8], in test [9], in test [10], in test [11] and in test [15] was “inactive” in each case. Besides, the Potency result in test [12], in test [13] and in test [14] was “inactive” each time.

`COc1cc(Cl)ccc1Oc1ccc(Cl)cc1Cl`: the Potency in [1] was 14.9 µM (active). Also, the Potency result in [2], in test [3], in test [4], in [5], in test [6] and in [7] was “inactive” each time. Moreover, the Potency entry in test [8], in test [9], in test [10], in test [11], in test [16] and in test [13] was “inactive” throughout.

`COc1cc(Cl)c(OC)cc1N`: the Potency result in [1], in test [2], in test [3], in test [4], in test [5] and in [6] was “inactive” throughout. For the same molecule, the Potency entry in [7], in test [8], in test [9], in test [10], in test [11] and in test [15] was “inactive” each time. In addition, the Potency entry in test [13] and in test [14] was “inactive” each time.

As for `C[C@H]1O[C@@H](O[C@H]2CC[C@@]3(C)[C@H](CC[C@@H]4[C@@H]3C[C@@H](O)[C@]3(C)[C@@H](C5=CC(=O)OC5)CC[C@]43O)C2)C[C@H](O)[C@@H]1O[C@H]1C[C@H](O)[C@H](O[C@H]2C[C@H](O)[C@H](O[C@@H]3O[C@H](CO)[C@@H](O)[C@H](O)[C@H]3O)[C@@H](C)O2)[C@@H](C)O1`, the Potency is 0.531 µM (active) in [1] and 0.251 µM (active) in [7]. Also, the Potency entry in test [2], in test [3], in test [4], in test [17], in [5] and in [8] was “inactive” in each case. Besides, the Potency entry in [9], in test [10], in test [11], in test [12], in test [18] and in [13] was “inactive” throughout. For the same molecule, in [14], the Potency result is “inactive”.

In the case of `O=C(O)CCc1nc2ccccc2[nH]1`, the Potency result in test [1], in test [2], in test [3], in test [4], in test [17] and in test [6] was “inactive” throughout. The Potency entry in test [7], in [19], in test [8], in test [10], in test [16] and in test [12] was “inactive” throughout. Further, the Potency result in test [13] and in test [14] was “inactive” each time.

For the molecule `S=c1[nH]c2ccccc2s1`, the Potency in [1] was 21.7 µM (active); in [15], 48.6 µM (active). Further, the Potency result in test [2], in test [3], in test [4], in [17], in test [6] and in [8] was “inactive” throughout. The Potency entry in test [9] and in test [11] was “inactive” throughout.

Turning to `NC(=O)c1cc[n+](CC2=C(C(=O)[O-])N3C(=O)[C@@H](NC(=O)Cc4cccs4)[C@H]3SC2)cc1`, the Potency result in test [1], in [2], in test [3], in test [4], in [5] and in test [6] was “inactive” in each case. Also, the Potency result in test [7], in test [8], in [9], in [10], in test [16] and in test [12] was “inactive” throughout. For the same molecule, in test [14], the Potency entry is “inactive”.

Consider `C=Cc1ccc(S(=O)(=O)O)cc1`, for which the Potency entry in test [1], in test [2], in test [3], in [4], in test [17] and in [6] was “inactive” in each case. Also, the Potency entry in [7], in test [19], in test [8], in test [9], in test [10] and in test [11] was “inactive” in each case. In addition, the Potency entry in [15], in test [12], in test [13] and in test [14] was “inactive” each time.
